Screening data deposited in PubChem BioAssay by The Scripps Research Institute Molecular Screening Center.
A selection: hits, their analogues and other compounds. The true share with any hit is near 3.4%.
MITF inh: blocks human microphthalmia-associated transcription factor | 0.91% of 650,000 active | AlphaScreen MITF homodimerization, bead proximity signal | inhibition, % at 2.6 µM; in the data active = inhibition above about 50%;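 also: 0% = vehicle wells with protein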
TEAD-YAP inh: TEAD-YAP interaction inhibition; HEK-TIYL cells, TEAD-Gal4/YAP UAS-luciferase luminescence; inhibition, % at 9.12 µM; 1.4% of 640,000 active; in the data active = inhibition above about 32%;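 also: 0% = median of test compound wells and 100% = reference inhibitor wells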
FBW7 activator: human FBW7 E3 ligase activation, primary screen | AlphaScreen FBW7–phospho-cyclin E peptide binding, activator screen | Q969H0 | 0.13% of 650,000 active | normalized activity (activation), % at 26.1 µM; in the data active = normalized activity above about 1.9%;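 also: purified mutant Fbw7 with reduced substrate affinity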
Target sequence (Q969H0 whole entry, looked up): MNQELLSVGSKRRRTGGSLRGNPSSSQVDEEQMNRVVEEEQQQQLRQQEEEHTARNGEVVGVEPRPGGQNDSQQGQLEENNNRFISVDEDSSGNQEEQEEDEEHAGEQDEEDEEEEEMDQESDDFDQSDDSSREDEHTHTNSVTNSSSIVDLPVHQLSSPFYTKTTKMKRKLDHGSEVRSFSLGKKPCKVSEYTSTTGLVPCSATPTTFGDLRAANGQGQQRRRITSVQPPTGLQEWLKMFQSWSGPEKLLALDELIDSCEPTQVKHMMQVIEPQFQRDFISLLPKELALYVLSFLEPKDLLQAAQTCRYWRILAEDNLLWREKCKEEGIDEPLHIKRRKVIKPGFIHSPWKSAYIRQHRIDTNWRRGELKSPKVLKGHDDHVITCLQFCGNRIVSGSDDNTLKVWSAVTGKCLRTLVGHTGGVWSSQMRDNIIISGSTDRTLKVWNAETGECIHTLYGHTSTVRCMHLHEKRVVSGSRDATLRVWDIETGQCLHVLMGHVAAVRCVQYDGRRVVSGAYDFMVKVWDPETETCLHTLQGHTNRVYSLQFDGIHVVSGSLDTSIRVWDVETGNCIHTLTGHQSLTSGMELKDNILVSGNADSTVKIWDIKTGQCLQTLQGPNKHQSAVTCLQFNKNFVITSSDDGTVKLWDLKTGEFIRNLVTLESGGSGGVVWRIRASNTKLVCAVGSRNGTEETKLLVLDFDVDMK
GPR151 ag: activates the human receptor GPR151 | 1% of 650,000 active | PathHunter beta-arrestin GPR151 cells, luminescence | activation, % at 11.2 µM | Q8TDV0; in the data active = activation above about 4.9%;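 also: 0% = median of compound wells and 100% = cells with positive control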
GPR151 conf act: human GPR151 activation, confirmation screen; shares compounds with GPR151 ag; GPR151 PathHunter beta-arrestin cells, luminescence, 90 min; % of EA-reagent control over plate median; activation, % at 11.2 µM; 6,700 tested, under 10 active; AID 1508609;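 active = mean percent activation across replicates above the confirmation screen cutoff of 4.91%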
GPR119 counter: GPR119 activation, counter-screen for GPR151 activators. shares compounds with GPR151 ag. GPR119 PathHunter beta-arrestin cells, luminescence, 90 min; 0 = compound-well median, 100 = enzyme-acceptor control. activation, % at 11.2 µM. 0.3% of 6,700 active;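 active = mean percent activation in the counterscreen above 29.09%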;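 also: counterscreen on off-target GPR119 to flag nonselective hits from the GPR151 activator screen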
Starred values were filed as active, the others as inactive; i = inactive; . = not tested or not shown; ! = not active in a repeat.

SMILES	MITF inh	TEAD-YAP inh	FBW7 activator	GPR151 ag	GPR151 conf act	GPR119 counter
O=c1nc(-c2ccccc2)c2ccccc2[nH]1	11	-14	0	-1	.	.
COc1cccc(OCCOCC(O)CN2CCN(c3ccccc3)CC2)c1 (centres undefined)	15	1	0	-3	.	.
CCCN1CCN(c2ncnc3sc(C(=O)Nc4cc(Cl)c(OC)cc4OC)c(C)c23)CC1	5	4	0	0	.	.
COc1ccc(/C=N/Nc2nc(C)c([N+](=O)[O-])c(N(C)c3ccccc3)n2)cc1OC	-1	14	0	5.5*	1	2
CN1CC(=O)N(CC(=O)Nc2ccc3c(c2)OCO3)C1=O	0	4	0	-2	.	.
N#Cc1cc2c(nc1SC1CC(=O)N(c3ccc(Br)cc3)C1=O)CCCC2 (centres undefined)	-3	-3	0	2	.	.
CC(C)c1ccc(NC(=O)c2ccc(N)cc2)c(N)c1	-3	-50	0	5.8*	0	-11
N#C/C(=C\Nc1ccc(F)c([N+](=O)[O-])c1)c1nc(-c2cccc([N+](=O)[O-])c2)cs1	-8	-3	0	8.8*	-1	4
CCOc1nc(NCCC2=CCCCC2)nc(OCC)n1	-3	-7	0	9.8*	1	-9
COc1ccc(-c2cc(C(F)(F)F)n3nc(C(=O)NCc4cccs4)cc3n2)cc1OC	0	-1	0	7.2*	0	12
CCOc1cc(/C=N/Nc2ccccn2)ccc1OCc1ccc(C(=O)OC)o1	-8	-1	0	5.4*	0	-1
CN1CCN(C(c2ccccc2)c2ccc(Cl)cc2)CC1 (centres undefined)	11	-4	0	6.4*!	0	-5
Cc1sc(NC(=O)c2cccnc2)nc1-c1ccc2c(c1)CCN2C(=O)CC(C)(C)C	26	0	0	-1	.	.
O=C(c1cc(-c2ccc(Cl)cc2)nc2ccccc12)N1CCOCC1	-3	3	0	0	.	.
COc1cc(Nc2nc(NCc3nc4ccccc4[nH]3)c3ncn(-c4ccsc4)c3n2)cc(OC)c1OC	3	18	0	-1	.	.
O=C(NCc1n[nH]c(=S)n1-c1ccccc1Cl)c1ccccc1F	2	4	0	6.7*	2	3
CC1=C(C(=O)NC2CCCC2)C2(CCCCCC2)OC1=O	18	-2	0	0	.	.
COc1cccc(OC)c1C(=O)Nc1nc2ccc3sc(C)nc3c2s1	12	-8	0	-1	.	.
Cc1ccc(NC(=O)N2CCN(c3ccc(Nc4ccncc4)nn3)CC2)cc1	22	10	0	-2	.	.
CCOC(=O)N1CCC(NC(=O)C(=O)CC(=O)c2ccc(OC)cc2)CC1	4	13	0	5.4*	0	13
CCC1CCCCN1S(=O)(=O)c1cc(OC)c(Cl)cc1OC (centres undefined)	3	-2	0	5.6*	0	7
COc1ccccc1Cn1c(=O)c2cccnc2n(CC(=O)Nc2ccccc2)c1=O	0	1	0	7.0*	-1	-8
COc1ccc(C(=O)NCc2nc3ccccc3[nH]2)cc1	8	8	0	-1	.	.
CC(C)(O)C(=O)/C=C/c1ccccc1Cl	7	3	0	1	.	.
C=CCN1C(=O)/C(=C/c2ccco2)S/C1=N/S(=O)(=O)c1cccs1	1	-17	0	2	.	.
O=C(Cn1cncn1)NN=C1c2ccccc2-c2ccccc21	-3	-5	0	5.2*	1	6
O=C(Nc1ccccc1[N+](=O)[O-])c1cc(Br)ccc1Cl	7	3	0	5.9*	1	3
Cc1ccc(Cl)c2c1NC(=O)C21SCCS1	3	-8	0	8.6*	-1	2
COc1ccc(N2C(=O)CC(NC34CC5CC(CC(C5)C3)C4)C2=O)cc1 (centres undefined)	-8	8	0	5.5*	0	-5
